# Reference: PubChem BioAssay (NCI)
# Compounds without any hit were thinned out: in the full panel of roughly 83,000, 20% have a hit.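 Testing used 96-well plates and a 48-hour single-concentration exposure. Example: -40 means 40% of the starting cells died.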 Unmarked numbers belong to inactive results. Calls of active or inactive are those of the source.
# System: TK-10 renal
# Assay: NCI-60 one-dose screen, 48 h (100 = growth as untreated, 0 = no growth, -100 = all killed)
# Details: 10 µM unless noted
# Method: Growth inhibition of the TK-10 human tumor cell line is measured as a screen for anti-cancer activity. Cells are grown in 96 well plates and exposed to the test compound for 48 hours. Compounds are tested at a single concentration, which is 10^-5 M for most compounds. The reported endpoint is percent growth (GI% or GIPRCNT), where numbers from 0 - 100% represent growth inhibition, and numbers from -100% - 0 represent cell death. For example, a value of 40 represents 60% growth inhibition. A value of 0 means no net growth occurred over the course of the experiment. A value of -40 indicates 40% of cells at the beginning of the experiment died by the end of the experiment. A value of -100 means all cells are dead at the end of the experiment.
# NCI-60 Human Tumor Cell Lines Screen was performed using the standard one-dose NCI protocol, which is described in more detail at https://dtp.cancer.gov/discovery_development/nci-60/default.htm.
# Compounds with GIPRCNT values below 10 were considered active. Activity score was based on GIPRCNT using the following formula: […]
# Score is 0 for GIPRCNT values of 100 or above, 50 for GIPRCNT values of 0, and 100 for GIPRCNT values of -100.
row,SMILES,growth
1,CCN(CC)CCCNc1nccc2ccc(Cl)cc12,99.8%
2,CC(C)(C)n1cc(-c2ccnc(NCCCNS(=O)(=O)c3ccc(C(F)(F)F)cc3)c2)c(-c2cccc(O)c2)n1,92.2%
3,CN(C[C@H]1Cc2c(cccc2N2CCN(c3ncccn3)CC2)CN1)[C@H]1CCCc2cccnc21,38%
4,O=C1/C(=C/c2ccc([N+](=O)[O-])cc2)CN(C(=O)CCN2CCC(=NO)CC2)C/C1=C\c1ccc([N+](=O)[O-])cc1,8.77% (active)
5,COc1ccc(OC)c(C2OC(c3ccc4ccccc4c3O)=NN2C(C)=O)c1 (stereo not given),80.7%
6,O=C1/C(=C/c2ccc(Cl)cc2)CN(C(=O)CCN2CCC(=NO)CC2)C/C1=C\c1ccc(Cl)cc1,-74.7% (active)
7,COc1ccc(Nc2ncccc2C(=O)NCc2cn(Cc3cccc(Oc4ccccc4)c3)nn2)cc1,76.3%
8,N/C(=N\C(N)=N\c1nc2ccccc2s1)c1ccncc1,109%
9,CCCCCCCCCCCCNC(=O)[C@H]1CSC(c2cc(Br)cs2)N1 (stereo not given in full),-80.1% (active)
10,COc1ccc2c(c1)NC1=C(C(=O)OC1)C2c1cc(OC)c2c(c1)OCO2 (stereo not given),58.3%
11,COc1cc(-c2nn(C(=O)NS(=O)(=O)c3ccccc3)cc2-c2ccncc2)ccc1Cl,83%
12,Fc1ccc(-c2nc(-c3nc4ncccc4[nH]3)cc3c2[nH]c2ccccc23)cc1F,91.7%
13,COc1ccc(/C=C2/C(=O)NC(SCC(=O)N3CCN(c4cc5c(cc4F)c(=O)c(C(=O)O)cn5C4CC4)CC3)=NC2N)cc1OC (stereo not given),112%
14,c1ccc(-c2nnc(-c3ccccn3)s2)nc1,123%
15,CC(=O)Nc1scc[n+]1Cc1ccccc1,113%
16,O=C(NS(=O)(=O)c1ccc2ccccc2c1)n1cc(-c2ccncc2)c(-c2ccc(Cl)c(O)c2)n1,116%
17,COc1cc(/C=C/c2cc(/C=C/c3ccc(O)c(OC)c3)n(C(N)=O)n2)ccc1O,4.79% (active)
18,CCCCCc1cc[n+](CC(=O)c2ccc([N+](=O)[O-])cc2)cc1,74.6%
19,Clc1cccc(-c2cc(-c3ccc4c(c3)OCCO4)[nH]n2)c1,61% [25 µM]
20,CCOC(=O)NNC(=S)Nc1ccccc1,111%

row,SMILES,growth
1,C=CCn1cc(-c2nc3ccccc3s2)c2cc(-c3ccc4c5c(cccc35)C(=O)N(CCN3CCNCC3)C4=O)ccc21,132%
2,Cc1ccc(-c2nc(C(Cl)Cl)n3nc(-c4ccccc4)cc3n2)cc1,-68.6% (active)
3,O=[N+]([O-])c1cccc(-c2nc3sccn3c2-c2ccnc(NCCCNS(=O)(=O)c3ccc(C(F)(F)F)cc3)n2)c1,73.6%
4,CCOC(=O)C1C(=O)C=C(c2ccc(OC)cc2)CC1c1sc(N(C)Cc2ccccc2)nc1Cl (stereo not given),93.7%
5,CCC(C)/C(=C\C#N)NCCCN/C(=C/C#N)C(C)CC (stereo not given),119%
6,Cc1ccc(NS(=O)(=O)c2cc(C)ccc2C)cc1,58.5%
7,Cc1csc(NC(c2ccccc2)c2c(C)nc3ccccn23)n1 (stereo not given),111%
8,CC(C)(C)OC(=O)NC(CSCc1ccccc1)C(=O)ON1C(=O)CCC1=O (stereo not given),119%
9,COc1cc2c(=O)n(C3CCCCCC3)c3c4cc[nH]c4ncc3c2cc1OC,96.3%
10,Cc1ccc(-c2cc3nc(C(Cl)Cl)nc(-c4cccnc4)n3n2)cc1,6.78% (active)
11,CCc1cnc(=S)n(-c2ccccc2)c1,122%
12,COc1ccc2c(c1)cn1c3ccc(OC)cc3[nH]c(=O)c21,-89.6% (active)
13,CC(C)(C)c1[nH]nc2c1C(c1cc3ccccc3[nH]c1=O)Nc1cc(C(=O)Nc3ccc(Cl)cc3)ccc1N2 (stereo not given),105%
14,O=[N+]([O-])c1ccc(/C=C/C2(CCl)OCCO2)cc1,103%
15,COc1ccc(-c2c(-c3cc(OC)c4c(c3)OCO4)noc2N)cc1,54.8%
16,CCCOC(=O)n1cccc1,110%
17,COc1ccc(-c2cn(-c3cccc(C(=O)/C=C/c4cc(OC)c(OC)c(OC)c4)c3)c(=O)[nH]2)cc1OC,96.1%
18,COc1ccc(C2CC(c3ccc(OC)cc3OC)=NN2c2ccc(S(N)(=O)=O)cc2)cc1 (stereo not given),105%
19,O=C(O)C1CCCCN1c1nc(Cl)nc(Cl)n1 (stereo not given),103%
20,COc1cc(-c2nn(-c3cccc(NC(=O)c4ccc(Cl)c(C(F)(F)F)c4)c3)cc2-c2ccncc2)ccc1Cl,69.5%
